The test system of assay [1] is Vero E6 infected with SARS-CoV-2. The assay can be described thus: morphology score (similarity to uninfected cells); higher = more like uninfected cells. Particulars: 24 h.
Assay [2] shares this test system. In words: SARS-CoV-2 infection rate relative to infected DMSO; higher = more infection, active = 60 or less. Particulars: 24 h.

The source of these data is the supplement of paper PMC13380429.

Structures are written as SMILES.

`CCN(CC)CCNC(=O)c1ccccc1I` (10 µM) gave a morphology score in assay [1] of 0.221. The SARS-CoV-2 infection rate in assay [2] is 91% (inactive).
As to `CCCN(CCC)[C@H]1CCc2ccc(O)cc2C1` [7-hydroxy-DPAT] (10 µM), the morphology score in assay [1] is -0.355. For the same compound, the SARS-CoV-2 infection rate in assay [2] was 122% (inactive).
The corresponding values for `O=C(CCCCCCCn1cc(-c2cccnc2)nn1)Nc1ccccc1-c1ccccc1` (0.833333 µM) are -0.143 and 114% (inactive).
The corresponding values for `O=C(NCc1ccccc1)c1csc(Nc2ccncn2)n1` [thiazovivin] (0.833333 µM) are 0.654 and 99% (inactive).
The corresponding values for `C[C@]12CC[C@H](O)C[C@H]1CC[C@@H]1[C@@H]2CC[C@]2(C)[C@@](O)(c3ccoc3)CC[C@]12O` [rostafuroxine] (10 µM) are -0.206 and 118% (inactive).
As for `C[C@H](Cc1cc2c(c(C(N)=O)c1)N(CCCO)CC2)NCCOc1ccccc1OCC(F)(F)F` [silodosin] (10 µM), the morphology score in assay [1] was -0.144. Further, the SARS-CoV-2 infection rate in assay [2] was 106% (inactive).
The corresponding values for `O=S(=O)(O)CCSSCCS(=O)(=O)O` [dimesna] (10 µM) are 0.144 and 104% (inactive).
The corresponding values for `COc1c(N2C[C@@H]3CCCN[C@@H]3C2)c(F)cc2c(=O)c(C(=O)O)cn(C3CC3)c12` [moxifloxacin] (10 µM) are 0.0295 and 106% (inactive).
The corresponding values for `COc1[nH]c2ccc(F)cc2c1C(=O)OCC1CCN(CCNS(C)(=O)=O)CC1` (10 µM) are 0.0361 and 106% (inactive).
In assay [1], `O=C(NCCCN1CCC2(CC1)OCc1ccccc12)[C@H]1CCCN1Cc1ccccc1` (10 µM) showed a morphology score of 0.505. Further, the SARS-CoV-2 infection rate in assay [2] was 63.5% (inactive).
The corresponding values for `O=C(Nc1ccccc1F)N[C@H]1N=C(c2ccccc2)c2ccccc2NC1=O` (10 µM) are -0.135 and 113% (inactive).
The corresponding values for `O=c1c(O)c(-c2ccc(O)c(O)c2)oc2cc(O)cc(O)c12` [quercetin] (10 µM) are 0.0809 and 102% (inactive).
The corresponding values for `O=C1C[C@@H](c2ccc(O)cc2)Oc2cc(O)cc(O)c21` [naringenin] (10 µM) are 0.0218 and 98.5% (inactive).
For the compound `Cc1cc(N2CCOCC2)ccc1Nc1nc(NC2CCCCC2)c2nc[nH]c2n1` (10 µM), the morphology score in assay [1] is -0.0587. Also, the SARS-CoV-2 infection rate in assay [2] was 90.5% (inactive).
The corresponding values for `O=C1C(O)=C(O)C(=O)C(O)=C1O` [tetroquinone] (10 µM) are 0.0422 and 106% (inactive).
The corresponding values for `C[N+](C)(C)CCCCCNCC12CC3CC(CC(C3)C1)C2` (10 µM) are -0.0308 and 112% (inactive).
The corresponding values for `Cc1sc(C)c(C(=O)NC2(c3ccc(C(=O)O)cc3)CC2)c1Cc1ccc(C(F)(F)F)cc1` (10 µM) are 0.187 and 108% (inactive).
On to `CCCCN(CCCC)C(=O)CN1C[C@H](c2ccc3c(c2)OCO3)[C@@H](C(=O)O)[C@@H]1c1ccc(OC)cc1` [atrasentan] (10 µM), for which the morphology score in assay [1] was found to be 0.0179. Further, in assay [2], the SARS-CoV-2 infection rate is 108% (inactive).
In turn, `Cc1cc2c(cc1CC(=O)c1sccc1S(=O)(=O)Nc1onc(C)c1Cl)OCO2` [sitaxentan] (10 µM) returned a morphology score in assay [1] of 0.015. The SARS-CoV-2 infection rate in assay [2] is 101% (inactive).
The corresponding values for `C[C@@H]1CN(c2c(F)c(N)c3c(=O)c(C(=O)O)cn(C4CC4)c3c2F)C[C@H](C)N1` [sparfloxacin] (10 µM) are -0.0335 and 115% (inactive).
The corresponding values for `CCC(CC)C(c1ccc(Nc2nc3ccccc3s2)cc1)n1cncn1` (stereo not given) [talarozole] (10 µM) are 0.326 and 74.5% (inactive).
The compound `CN(C)CCCSc1ccccc1NC(=O)/C=C/c1ccccc1` [cinanserin] (10 µM) gave a morphology score in assay [1] of 0.164. Besides, the SARS-CoV-2 infection rate in assay [2] was 92% (inactive).
`O=[N+]([O-])C(Br)(CO)CO` [bronopol] (10 µM): the morphology score in assay [1] was -0.0828. In addition, in assay [2], the SARS-CoV-2 infection rate is 108% (inactive).
The corresponding values for `C=CC(=O)Nc1cc2c(Nc3ccc(F)c(Cl)c3)ncnc2cc1OCCCN1CCOCC1` [canertinib] (10 µM) are -0.116 and 107% (inactive).
The corresponding values for `C[C@@H]1C[C@H]2[C@@H]3C[C@H](F)C4=CC(=O)C=C[C@]4(C)[C@@]3(F)[C@@H](O)C[C@]2(C)[C@@]1(O)C(=O)CO` [flumethasone] (10 µM) are -0.0494 and 110% (inactive).
The corresponding values for `C[C@@H](O[C@H]1OCCN(Cc2n[nH]c(=O)[nH]2)[C@H]1c1ccc(F)cc1)c1cc(C(F)(F)F)cc(C(F)(F)F)c1` [aprepitant] (10 µM) are 0.0718 and 108% (inactive).
In assay [1], `N#Cc1c(Oc2ccc(F)c(NC(=O)Cc3cccc(C(F)(F)F)c3)c2)ccc2nc(NC(=O)C3CC3)sc12` (10 µM) came in with a morphology score of -0.304. The SARS-CoV-2 infection rate in assay [2] is 108% (inactive).
The corresponding values for `C[C@H](NCc1ccc(OCc2cccc(F)c2)cc1)C(N)=O` [safinamide] (10 µM) are -0.052 and 115% (inactive).
The corresponding values for `CC[C@@]1(O)C(=O)OCc2c1cc1n(c2=O)Cc2cc3cc(O)ccc3nc2-1` [10-hydroxycamptothecin] (10 µM) are -0.13 and 103% (inactive).
The corresponding values for `c1ccc2sc(SNC3CCCCC3)nc2c1` [N-cyclohexyl-2-benzothiazolesulfenamide] (10 µM) are -0.00896 and 106% (inactive).
In turn, `CCN[C@H]1C[C@H](C)S(=O)(=O)c2sc(S(N)(=O)=O)cc21` [dorzolamide] (10 µM) gave a morphology score in assay [1] of 0.0923. Further, in assay [2], the SARS-CoV-2 infection rate is 100% (inactive).
The corresponding values for `CCOC1O[C@H]([C@@H](COCc2ccccc2)OCc2ccccc2)[C@H](OCc2ccccc2)[C@H]1O` (stereo not given in full) [tribenoside] (10 µM) are -0.0493 and 102% (inactive).
`OC1=c2ccccc2=C(NC2CCCCC2)/C1=C\c1ccccc1` (0.833333 µM): the morphology score in assay [1] stood at 0.213. The SARS-CoV-2 infection rate in assay [2] is 85.5% (inactive).
The corresponding values for `CN1CCC(NC(=O)c2cc(-c3c(O)cc(O)cc3Oc3ccc([N+](=O)[O-])cc3)on2)CC1` (0.833333 µM) are 0.247 and 95.5% (inactive).
The corresponding values for `O=c1cc(N2CCNCC2)oc2c(-c3ccccc3)cccc12` (10 µM) are 0.175 and 101% (inactive).
`O=c1[nH]cnc2c([C@@H]3N[C@H](CO)[C@@H](O)[C@H]3O)c[nH]c12` [forodesine] (10 µM) displayed a morphology score in assay [1] of 0.155. In addition, the SARS-CoV-2 infection rate in assay [2] was 103% (inactive).
The corresponding values for `NC/C(=C/F)CCc1ccc(F)cc1` [mofegiline] (10 µM) are -0.0471 and 115% (inactive).
`COc1cc(C[C@H](C)[C@H](C)Cc2ccc3c(c2)OCO3)ccc1O` [macelignan] (10 µM) came in with a morphology score in assay [1] of 0.185. Moreover, the SARS-CoV-2 infection rate in assay [2] was 102% (inactive).
The corresponding values for `O=C(Nc1ccccc1C(=O)NC1CCCCNC1=O)c1cc2ccccc2s1` (stereo not given) (10 µM) are 0.0242 and 99.5% (inactive).
Compound `CN1C(=O)C(Cc2c[nH]c3ccccc23)NC1=S` (stereo not given) [necrostatin-1] (10 µM) showed a morphology score in assay [1] of 0.186. In addition, in assay [2], the SARS-CoV-2 infection rate was 93.5% (inactive).
The corresponding values for `c1cc(OCCN2CCCCC2)cc(-c2n[nH]c3ccc(-c4nnc[nH]4)cc23)c1` (10 µM) are 0.363 and 94.5% (inactive).
The corresponding values for `COC(=O)[C@H](c1ccccc1Cl)N1CCc2sccc2C1` [clopidogrel] (10 µM) are 0.229 and 99% (inactive).
The corresponding values for `Cc1ccc(S(=O)(=O)N2CCC[C@H]2c2ccc(F)cc2)cc1` (10 µM) are -0.114 and 110% (inactive).
On to `c1cc2c(cc1[C@H]1OC[C@H]3[C@@H]1CO[C@@H]3c1ccc3c(c1)OCO3)OCO2` [sesamin] (10 µM), for which the morphology score in assay [1] was -0.0737. The SARS-CoV-2 infection rate in assay [2] is 120% (inactive).
The corresponding values for `CCN(CCO)CCCC(C)Nc1ccnc2cc(Cl)ccc12` (stereo not given) [hydroxychloroquine] (10 µM) are 0.362 and 88% (inactive).
The corresponding values for `CSc1ccc2c(c1)N(CCC1CCCCN1C)c1ccccc1S2` (stereo not given) [thioridazine] (0.833333 µM) are 0.304 and 109% (inactive).
The compound `C/C=C/c1cc(OC)c(OC)cc1OC` [alpha-asarone] (10 µM) returned a morphology score in assay [1] of 0.0292. Further, in assay [2], the SARS-CoV-2 infection rate was 98.5% (inactive).
The corresponding values for `CO[C@H]1/C=C/O[C@@]2(C)Oc3c(C)c(O)c4c(O)c(c(/C=N/N=C/N5CCCCC5)c(O)c4c3C2=O)NC(=O)/C(C)=C\C=C\[C@H](C)[C@H](O)[C@@H](C)[C@@H](O)[C@@H](C)[C@H](OC(C)=O)[C@@H]1C` (10 µM) are 0.053 and 108% (inactive).
The corresponding values for `N=C(N)c1cc2ccc(OC(=O)c3cccs3)cc2s1` (10 µM) are 0.578 and 76% (inactive).
The corresponding values for `O=C(Nc1cc(Oc2cc(F)c(NC(=O)C3(C(=O)Nc4ccc(F)cc4)CC3)cc2F)ccn1)C1CC1` [altiratinib] (10 µM) are 0.122 and 88.5% (inactive).
With `Cc1ccc(S(N)(=O)=O)cc1` [para-toluenesulfonamide] (10 µM), the morphology score in assay [1] is -0.0434. In addition, the SARS-CoV-2 infection rate in assay [2] is 106% (inactive).
The corresponding values for `CC(Oc1ccc(O)cc1)(P(=O)(O)O)P(=O)(O)O` (10 µM) are 0.0418 and 107% (inactive).
The corresponding values for `Nc1cccc2c(=O)[nH][nH]c(=O)c12` [monosodium-alpha-luminol] (10 µM) are 0.000532 and 104% (inactive).
In turn, `C[C@@]1(O)[C@H](O)[C@@H](CO)O[C@H]1n1cnc2c(NC3CCCC3)nc(Cl)nc21` (10 µM) registered a morphology score in assay [1] of 0.0826. Also, the SARS-CoV-2 infection rate in assay [2] is 102% (inactive).
In assay [1], `COc1cc(N2CCN(C)CC2)ccc1Nc1nccc(-c2cn(C)c3cnccc23)n1` (0.833333 µM) came in with a morphology score of 0.377. Besides, the SARS-CoV-2 infection rate in assay [2] was 100% (inactive).
The corresponding values for `CC(C)(C)NCC(O)c1cc(O)cc(O)c1` (stereo not given) (10 µM) are 0.0272 and 113% (inactive).
The corresponding values for `CSc1ccccc1Nc1nc(N2CCNCC2)nc2c(NCC3CC3)ncnc12` (0.833333 µM) are 0.166 and 101% (inactive).
The corresponding values for `CC(=O)O[C@H]1Cc2ccccc2N(C(N)=O)c2ccccc21` [eslicarbazepine-acetate] (10 µM) are 0.137 and 106% (inactive).
In assay [1], `Nc1cc(N2CCCCC2)nc(N)[n+]1[O-]` [minoxidil] (10 µM) returned a morphology score of 0.0795. In assay [2], the SARS-CoV-2 infection rate is 104% (inactive).
In assay [1], `CCOC(=O)N1CCC(=C2c3ccc(Cl)cc3CCc3cccnc32)CC1` [loratadine] (10 µM) came in with a morphology score of 0.221. Further, the SARS-CoV-2 infection rate in assay [2] was 90% (inactive).
